# Results filed as inconclusive are left out. A call without a number means that no potency is given here. Unmarked numbers belong to inactive results. Calls of active or inactive are those of the source. The call rests on the fitted dose curve; in most records, active means well fitted inhibition curve with a large enough effect; inconclusive means small, poorly fitted or top-dose-only effect; inactive means flat fitted curve, though single readings scatter.
# Test: P-glycoprotein substrates identified in KB-8-5-11 adenocarcinoma cell line, qHTS therapeutic library screen (AID 1346987); further: nearly all actives have a fitted effect of over 65% in size
# Conditions: KB-8-5-11 (P-gp overexpressing) viability, CellTiter-Glo, 72 h; series mostly up to 44.5 µM
# Outline: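 KB-8-5-11: colchicine-selected sub-line of KB-3-1 over-expressing P-gp; assay medium lacked colchicine. 72 h drug exposure at 37 degree C, CellTiter-Glo.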
# Potency means the concentration at half of the fitted maximal effect.
SMILES,Potency,"activity change, negative = cytotoxicity"
CN(C)C(=O)NC1(c2ccccc2)CCN(CCC[C@]2(c3ccc(Cl)c(Cl)c3)CCCN(C(=O)c3ccccc3)C2)CC1,18.4 µM (active),
O=C1Cc2c([nH]c3ccc(Br)cc23)-c2ncccc2N1,inactive,
Cc1cc(N2CCN(C(=O)Oc3ccc(-c4ccccc4)cn3)CC2)c2ccccc2n1,14.6 µM (active),
CCn1c(=O)c(-c2ccc(Cl)cc2Cl)cc2cnc(Nc3ccc(N4CCNCC4)c(F)c3)nc21,20.6 µM (active),
COc1ccc(OC)c(-c2ccc(NC(=O)c3ccncc3F)cc2)c1,inactive,
Cn1ncc2cc(-c3cnc(N)c(Cl)c3N3CCC4(CCNC4=O)CC3)ccc21,inactive,
CC(C)Oc1ccc(-c2cnc3c(-c4ccnc5ccccc45)cnn3c2)cc1,inactive,
C=C1C(=O)OC2CC(C)C(CCC(C)O)=CCC12 (stereo not drawn),inactive,
c1ccc(-c2ccc(CNc3nc(-c4ccccn4)nnc3-c3ccccc3)cc2)cc1,4.61 µM (active),
COc1cccc(-c2cc(F)ccc2C2Cc3nc(N)nc(C)c3C(=O)N2)n1 (stereo not drawn),0.0259 µM (active),
COc1ccc(NC(=O)c2ccc(-c3ccc(-c4nnc(C)o4)cc3C)cc2)cc1N1CCN(C)CC1,inactive,
Cc1ccc(OC[C@H](O)[C@H](C)NC(C)C)c2c1CCC2,inactive,
CC(O)(C(=O)C1CC1(CO)COC1OC(CO)C(O)C(O)C1O)C1C(O)CC2C3CC=C4CC(O)CC(O)C4(C)C3C(O)CC21C (stereo not drawn),0.611 µM (active),
C=C1CC2OC(=O)C(=C)C2C(O)/C=C(\C)CCC1O (stereo not drawn),inactive,
C=CC(C)(O)CC/C=C(\C)C(=O)OC1C(O)C(CO)OC(OC(=O)C23CCC(C)(C)CC2C2=CCC4C5(C)CCC(OC6OC(COC7OCC(OC(C)=O)C(O)C7OC7OC(COC(C)=O)C(O)C(O)C7OC(C)=O)C(O)C(O)C6OC6OCC(O)C(O)C6O)C(C)(C)C5CCC4(C)C2(C)C(O)C3O)C1OC1OCC(OC2OCC(O)C(OC3OCC(O)C(O)C3O)C2O)C(O)C1O (stereo not drawn),,-2.64% [at 5.11 µM]
COc1ccc(C2(N(C)C(=O)c3ccc(NC(=O)c4ccco4)cc3)CCOCC2)cc1,inactive,
COc1ccc(-c2ccccc2)cc1NS(=O)(=O)c1cc(Cl)cc(Cl)c1O,inactive,
C/C1=C/CCC2=CC(OC2=O)C(C)(C)/C=C/C1=O (stereo not drawn),3.26 µM (active),
c1ccc(-c2cnn3cc(-c4ccc(OCCN5CCOCC5)cc4)cnc23)cc1,1.64 µM (active),

SMILES,Potency,"activity change, negative = cytotoxicity"
CCCCCCCCC(=O)N[C@H](CN1CCCC1)[C@H](O)c1ccc2c(c1)OCCO2,16.4 µM (active),
Oc1cccc(C2NC(=S)Nc3cccc(F)c32)c1 (stereo not drawn),23.1 µM (active),
CCNC(=O)Nc1ccc(-c2nc3c(c(N4CCOCC4C)n2)CCN(C2COC2)C3)cc1 (stereo not drawn),1.84 µM (active),
O=C(Nc1nc2cc(C(F)(F)F)cc(NC3CC3)n2n1)c1cccnc1,2.91 µM (active),
COc1c(C(O)CC(C)C)ccc2c1C(=O)OCc1cc(C)cc(O)c1O2 (stereo not drawn),inactive,
COc1ccc(-c2csc(NC(=O)[C@H]3CCCCN3S(=O)(=O)c3ccc(C)cc3)n2)cc1,inactive,
O=C(NCCCN1CCC2(CC1)OCc1ccccc12)[C@H]1CCCN1Cc1ccccc1,inactive,
O=C(NCc1ccc(OC(F)(F)F)cc1)C1c2c(F)cccc2C(=O)N1CCc1ccccn1 (stereo not drawn),inactive,
CC(C)(C)C1CCN(C(=O)n2ncc(C(O)(c3ccccc3)c3ccccc3)n2)CC1,20.6 µM (active),
CCC/C=C/c1cc2c(C=O)c(O)c(CC=C(C)C)cc2o1,inactive,
Cc1c(C(=O)Nc2ccc(N3CCC(N4CCOCC4)CC3)c(C#N)c2)cnn1-c1ccc(Cl)cc1,0.82 µM (active),
CC(=O)O[C@@H]1C[C@@]2(C)C(CC[C@]3(C)C2CC=C2C4CC(C)(C)CC[C@]4(C(=O)O)CC[C@]23C)C(C)(C)[C@H]1O (stereo partly drawn),inactive,
O=C1c2ccc(Nc3ccc(F)cc3F)cc2CCc2ccc(OCC(O)CO)cc21 (stereo not drawn),14.6 µM (active),
C/C=C(/C)C(=O)OC1CC(C)(C)CC2C3=CCC4C5(C)CCC(O[C@@H]6O[C@H](C(=O)O)[C@@H](O)[C@H](O)[C@H]6O[C@@H]6O[C@H](CO)[C@H](O)[C@H](O[C@@H]7OC[C@H](O)[C@H](O)[C@H]7O[C@@H]7O[C@H](CO)[C@@H](O)[C@H](O)[C@H]7O)[C@H]6O)C(C)(C)C5CCC4(C)C3(C)C(O)C(O)C12CO (stereo partly drawn),,-17.3% [at 9.29 µM]
Nc1ncnc2c1c(-c1ccc(Cl)cc1)nn2-c1cccc(-c2cnnn2Cc2cccc(-c3ccccc3)c2)c1,16.4 µM (active),
CN(C)CCn1cc(-c2ccc(F)cc2)c(-n2cccc2)n1,inactive,
CCC(C)C(=O)O[C@H]1[C@@H](OC(=O)c2ccoc2)C[C@](C)(O)[C@]23OC(C)(C)[C@H](C[C@H](OC(=O)c4ccoc4)[C@]12COC(C)=O)[C@H]3OC(C)=O (stereo partly drawn),inactive,
COc1cc(CCO)ccc1O[C@@H]1O[C@H](CO)[C@@H](O)[C@H](O)[C@H]1O,inactive,
CC[C@H](C)/C=C(C)/C=C/C1=CC2=C(Cl)C(=O)[C@](C)(O)[C@H](OC(C)=O)[C@H]2CO1,inactive,
